From PubChem
RORg inh: blocks mouse ROR gamma transcriptional activity | P51450 | Drosophila S2 Gal4-RORgamma UAS-luciferase reporter, 20 h | Potency, µM (titrated, usually from 53.6 µM), most hits filed as inhibitors | actives 5.4% (n = 310,000); further: nearly all actives have a fitted effect of over 60% in size
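Drosophila S2 cells stably expressing Gal4-DBD/mouse RORγ fusion under metallothionein promoter plus UAS-luciferase; compound 1 h, then 700 uM CuSO4 induction for 20 h at ambient temperature; inhibition read as reduced luminescence.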
TrxR1 substrate: is turned over as a substrate by rat TrxR1; O89049; purified TrxR1 substrate turnover, NADPH consumption readout; Potency, µM (series often up to 114 µM); actives 0.01% (n = 390,000); AID 588456; further: nearly all actives have a fitted effect of over 50% in size
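Rat TrxR1, dispensed at 90 nM, was prereduced with 400 uM NADPH (final) for 5 min at ~22 deg C, then incubated with compound 15 min before 400 uM selenite. A first-read NADPH fluorescence drop versus no-compound background flagged substrates.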
Gal4-VP16 FLuc: counter-screen for ROR gamma inhibitors: Gal4-VP16 reporter | Drosophila S2 Gal4-VP16 UAS-luciferase, luminescence, 20 h | Potency, µM (doses to about 53.6 µM), usual class: inhibitors | actives 3.5% (n = 310,000) | AID 2546;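 further: Gal4-VP16 expression switched on by copper sulfate through the metallothionein promoter; nearly all actives have a fitted effect of over 50% in size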
GALK inh: inhibitors of human galactokinase; Potency, µM (titrated, usually from 57.5 µM), actives largely listed as inhibitors; Purified GALK, Kinase-Glo residual ATP luminescence; AID 1868; actives 0.007% (n = 270,000)
Target sequence (P51570 whole entry, looked up): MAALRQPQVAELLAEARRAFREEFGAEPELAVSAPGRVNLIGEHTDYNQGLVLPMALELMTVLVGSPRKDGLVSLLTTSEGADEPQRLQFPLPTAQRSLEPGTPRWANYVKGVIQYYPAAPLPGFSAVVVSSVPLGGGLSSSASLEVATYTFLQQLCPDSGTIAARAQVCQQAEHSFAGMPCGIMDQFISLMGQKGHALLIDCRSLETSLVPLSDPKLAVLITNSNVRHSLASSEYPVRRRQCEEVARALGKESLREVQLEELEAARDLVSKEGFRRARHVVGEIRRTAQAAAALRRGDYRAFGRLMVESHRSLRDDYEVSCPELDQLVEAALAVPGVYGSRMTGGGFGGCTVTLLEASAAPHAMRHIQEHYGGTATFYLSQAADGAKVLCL
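The enzyme phosphorylates galactose (100 uM) using ATP (35 uM); inhibition is detected as higher residual ATP, quantified by bioluminescence after 1 h reaction at room temperature, pH 8.0.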
TrxR1 inh: blocks rat thioredoxin reductase 1 | actives 1% (n = 390,000) | AID 588453 | O89049 | Potency, µM (doses to about 114 µM), most hits filed as inhibitors | recombinant rTrxR1, NADPH fluorescence consumption, selenite substrate; further: nearly all actives have a fitted effect of over 65% in size
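Rat TrxR1 (90 nM in the dispensed reagent) was pre-reduced with 400 uM NADPH for 5 min at room temperature, then incubated with compound for 15 min. After 400 uM selenite was added, NADPH fluorescence (Ex 340/Em 450 nm) was followed for 8 min.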
Coupling enz: counter-screen for Giardia aldolase inhibitors: coupling enzyme system; coupling enzyme system counterscreen, AmpLite Red fluorescence; activity change, negative = inhibition, % at 58.2 µM, hits read low; actives 0.67% (n = 290,000); in the data active means activity change below about -30%
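Fluorescence at 525 nm excitation and 598 nm emission measured inhibition of the coupled detection system without aldolase. Compounds (at 57.5 uM final) were preincubated 10 min at room temperature with coupling enzyme reagent before a 20 min substrate/AmpLite Red step.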
Hits are given with their value; - = inactive; ? = inconclusive; . = no result given; [ ] = remark or other dose. Hits are enriched below; roughly 5.9% of the tested compounds scored in any of these assays. Unless noted, the call rests on the fitted dose curve; in most records, active means well fitted curve in the direction sought with a large enough effect; inconclusive means small, poorly fitted or top-dose-only effect, or another doubt; inactive means no such curve, though single readings can be large; an effect the other way counts as inactive or inconclusive.

SMILES | RORg inh | TrxR1 substrate | Gal4-VP16 FLuc | GALK inh | TrxR1 inh | Coupling enz
COc1ccc(C(=O)Nc2cc(OC)c(NC(=O)c3ccco3)cc2OC)cc1 | ? | - | - | - | - | -35
Nc1cccc2c1C(=O)N(C(=O)c1ccco1)C2=O | - | - | - | - | - | -
CC(=O)Nc1ccc(C(=O)N/N=C/c2ccccc2OCc2ccccc2)cc1 | - | - | - | - | - | -
Cc1onc(-c2ccccc2Cl)c1C(=O)Oc1ccc(Br)cc1 | . | - | . | . | - | .
COC(=O)/C=C/S(=O)(=O)c1ccc(NC(C)=O)cc1 | 5.01µM | - | 5.01µM | - | - | -
CC(=NCc1ccco1)c1c(C)[nH]n(-c2nc3ccccc3s2)c1=O | ? | - | ? | - | - | -
O=C(CCn1c(=O)c2cccn2c2cccnc21)N1CCN(c2cccc(C(F)(F)F)c2)CC1 | . | - | . | . | - | .
COn1c(=O)c(-c2cccc(Br)c2)[n+]([O-])c2ccccc21 | - | - | - | - | - | -
Cc1ccc(-c2csc(NC(=O)c3cccc(N4C(=O)CCC4=O)c3)n2)o1 | ? | - | ? | - | 20µM | -
Cc1ccc2cc(CN(Cc3ccco3)Cc3nnnn3Cc3ccco3)c(=O)[nH]c2c1 | . | - | . | . | ? | .
CCOc1ccc(-n2nc(CO)c(C(=O)NCc3ccccn3)n2)cc1 | . | - | . | . | - | .
CC1(C)CC(=O)C(CS(=O)(=O)c2ccccc2)=C(O)C1 | - | - | - | - | 50.1µM | .
C[C@H](NC(=O)c1nc[nH]c1C(=O)NCc1ccc(CNC(=O)OC(C)(C)C)cc1)C(=O)OCc1ccccc1 | . | - | . | . | - | .
Cc1ccc(C(=O)Oc2ccc(/C=C3\C(=N)N4N=C(N5CCOCC5)SC4=NC3=O)cc2)cc1 | ? | - | 13µM | . | - | -
CCc1nnc(NC(=O)CSc2nnc(C)n2Cc2ccccc2)s1 | - | - | - | - | - | -
CCC(C)C(NC(=O)OC(C)(C)C)C(=O)NC(C(=O)NC(C)C(N)=O)C(C)C (stereo unspecified) | - | - | - | - | - | -
O=C(NCc1ccco1)C(=O)NCC1OCCCN1S(=O)(=O)c1ccc(F)cc1 (stereo unspecified) | - | - | - | - | - | -
Cc1nn2c(=S)[nH]nc2[nH]c1=O | - | - | - | - | ? | -
CCCC(=O)NC(=S)Nc1ccccc1OC | 10µM | - | ? | - | - | -
N#Cc1c(-c2ccccc2)cc(-c2ccc3c(c2)OCO3)[nH]c1=O | . | - | . | . | - | .
COc1ccc2c(c1)CCc1c(C(=O)NCCN3CCOCC3)noc1-2 | - | - | - | - | 39.8µM | -
C/C(CC(=O)Nc1cc(C)ccn1)=N\NC(=O)c1cccc(C)c1 | 11µM | - | - | - | - | -
O=[N+]([O-])C(/C=C(/Cl)[N+](=O)[O-])=C(N1CCCCC1)N1CCCCC1 | - | - | ? | - | 7.94µM | -
Cc1ccc(NC(=O)Cn2c(=O)n(CCCCC(=O)NCCc3ccccc3)c(=O)c3ccccc32)c(C)c1 | . | - | . | . | - | .
O=C(/C=C1\NC2(CCCC2)Cc2ccccc21)N1CCOCC1 | - | - | - | - | 40µM | -
SMILES | RORg inh | TrxR1 substrate | Gal4-VP16 FLuc | GALK inh | TrxR1 inh | Coupling enz
CC(N=C1NS(=O)(=O)c2ccccc21)C(=O)Nc1ccc(F)cc1Cl (stereo unspecified) | . | - | . | . | - | .
Cc1cccc2cc(C#N)c(NCCNC(=O)COc3ccccc3)nc12 | ? | - | ? | - | - | -35
COc1ccccc1OCCC(=O)OCC(=O)c1[nH]c(C)c(C(C)=O)c1C | 14.1µM | - | ? | - | - | -
Cc1cccc(C(=O)Nc2cccc(S(=O)(=O)NCc3ccco3)c2)c1 | . | - | . | . | - | .
Cc1[nH]n2c(=O)c3c(nc2c1-c1cccc2ccccc12)CCC3 | 13µM | - | ? | - | - | -
COC(=O)c1ccc(C(=O)OC)c(NC(=O)CN2CCC(C)CC2)c1 | - | - | - | - | - | -
C=C1C2CC[C@@]3(C)C(c4ccoc4)OC(=O)C[C@@]13OC1CC(=O)C(C)(C)C(CC(=O)OC)[C@]12C (stereo partly specified) | - | . | - | . | . | -
CC(=O)c1ccc(NC(=S)Nc2cccc3cnccc23)cc1 | - | - | - | ? | 22µM | -62
COc1ccc(-c2nc(CN3CCCCC3c3nccn3C)c(C)o2)c(C)c1C (stereo unspecified) | 4.5µM | - | ? | - | - | -
C=CCn1c(SCC(=O)Nc2ccccc2C)nc2sc(C)c(C)c2c1=O | 35µM | - | 20µM | - | - | -
COc1ccc(CNc2ccc(S(N)(=O)=O)cc2)c(OC)c1OC | ? | - | 20µM | - | - | -
C=CCN1CCN(C(c2ccccc2)c2nnnn2CCC(C)C)CC1 (stereo unspecified) | - | - | - | - | 28µM | -
CCOc1ccc(N2C(=O)CC(N)C2=O)cc1 (stereo unspecified) | 1.1µM | - | 3.2µM | - | ? | -
COc1cccc(N2C(=O)CC(Nc3ccc(N4CCOCC4)cc3)C2=O)c1 (stereo unspecified) | - | - | - | - | ? | -
O=C(N/N=C/c1ccc[nH]1)c1cccnc1 | ? | - | - | - | ? | -
Cc1ccc(-n2c(C)nnc2SCC(=O)N(C)c2c(N)n(Cc3ccccc3)c(=O)[nH]c2=O)cc1 | . | - | . | . | - | .
O=C(NC(=S)Nc1cc([N+](=O)[O-])ccc1O)c1cccnc1 | 2µM | - | 12.6µM | - | - | -
O=C(NC(=S)N1CCOCC1)c1cc2ccccc2o1 | 1µM | - | 3.2µM | - | - | -
CCCNC(=S)N1CCC(NC(=O)c2cccc(C)c2)CC1 | -[1.91 µM] | - | - | - | - | -
CC(=O)Nc1cc(NC(C)=O)cc(C(=O)OCC(=O)c2ccc3c(c2)NC(=O)CO3)c1 | . | - | . | . | - | .
CCCCNC(=O)CSc1nc2ccc(N3CCOCC3)cc2c(=O)n1Cc1ccc(OC)cc1 | ? | - | - | - | - | -31
S=C1NCCc2ccccc2C1c1ccccc1 (stereo unspecified) | 0.22µM | - | 0.16µM | - | - | -
CC(C)Oc1ccc(CCc2n[nH]c(=S)n2-c2ccccc2)cc1 | 7.1µM | - | - | - | - | -
Oc1cc2c(cc1C(c1ccc(Cl)c(Cl)c1)N1CCCC1)OCO2 (stereo unspecified) | ? | - | ? | - | 3.5µM | -
O=C(NC(=S)Nc1ccc(S(=O)(=O)N2CCCCC2)cc1)c1ccc(Cl)cc1 | - | - | - | - | - | -
O=C(NC(=S)NNS(=O)(=O)c1ccccc1)c1cccnc1 | ? | - | - | - | 25.1µM | -
S=c1[nH]c2ccccc2n1CCOc1ccccc1 | -[1.91 µM] | - | 2.82µM | - | - | -
COc1ccc(S(=O)(=O)Nc2cccc3cccnc23)cc1 | . | -[0.457 µM] | . | . | - | .
O=C(COC(=O)c1ccccc1SCC(=O)NC1CCS(=O)(=O)C1)NC1CCS(=O)(=O)C1 (stereo unspecified) | - | - | -[10 µM] | - | - | -
